Our source for the residual activity values is ChEMBL document CHEMBL2218924, “A broad activity screen in support of a chemogenomic map for kinase signalling research and drug discovery” (Biochem J, 2013).

Assay [1] addresses Calcium/calmodulin-dependent protein kinase type 1 (Homo sapiens) (UniProt Q14012). The conditions noted are these: at 10 µM.
Assay [2] concerns the target Calcium/calmodulin-dependent protein kinase type II subunit beta (Homo sapiens) (UniProt Q13554). The conditions noted are these: at 10 µM.
Assay [3] deals with T1, Calcium/calmodulin-dependent protein kinase type IV (Homo sapiens) (UniProt Q16566).
T1 sequence (whole entry): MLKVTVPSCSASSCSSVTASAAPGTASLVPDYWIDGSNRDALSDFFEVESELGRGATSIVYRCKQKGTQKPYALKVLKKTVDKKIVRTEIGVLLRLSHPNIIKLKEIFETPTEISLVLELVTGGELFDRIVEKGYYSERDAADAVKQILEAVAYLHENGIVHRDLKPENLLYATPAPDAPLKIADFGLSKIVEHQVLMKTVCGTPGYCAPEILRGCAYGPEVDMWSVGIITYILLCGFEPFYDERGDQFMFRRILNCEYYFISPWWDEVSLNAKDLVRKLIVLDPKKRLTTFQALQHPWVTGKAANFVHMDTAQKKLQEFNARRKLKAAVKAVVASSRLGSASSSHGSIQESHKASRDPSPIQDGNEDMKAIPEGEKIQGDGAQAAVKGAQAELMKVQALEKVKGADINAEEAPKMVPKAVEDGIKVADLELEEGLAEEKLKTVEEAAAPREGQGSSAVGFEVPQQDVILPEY
The conditions noted are these: at 1 µM.

The target of assay [4] is T1, Calcium/calmodulin-dependent protein kinase type IV (Homo sapiens). To be noted: at 10 µM.
For assay [5], the target named is T2, Serine/threonine-protein kinase DCLK2 (Homo sapiens) (UniProt Q8N568).
T2 sequence (whole entry): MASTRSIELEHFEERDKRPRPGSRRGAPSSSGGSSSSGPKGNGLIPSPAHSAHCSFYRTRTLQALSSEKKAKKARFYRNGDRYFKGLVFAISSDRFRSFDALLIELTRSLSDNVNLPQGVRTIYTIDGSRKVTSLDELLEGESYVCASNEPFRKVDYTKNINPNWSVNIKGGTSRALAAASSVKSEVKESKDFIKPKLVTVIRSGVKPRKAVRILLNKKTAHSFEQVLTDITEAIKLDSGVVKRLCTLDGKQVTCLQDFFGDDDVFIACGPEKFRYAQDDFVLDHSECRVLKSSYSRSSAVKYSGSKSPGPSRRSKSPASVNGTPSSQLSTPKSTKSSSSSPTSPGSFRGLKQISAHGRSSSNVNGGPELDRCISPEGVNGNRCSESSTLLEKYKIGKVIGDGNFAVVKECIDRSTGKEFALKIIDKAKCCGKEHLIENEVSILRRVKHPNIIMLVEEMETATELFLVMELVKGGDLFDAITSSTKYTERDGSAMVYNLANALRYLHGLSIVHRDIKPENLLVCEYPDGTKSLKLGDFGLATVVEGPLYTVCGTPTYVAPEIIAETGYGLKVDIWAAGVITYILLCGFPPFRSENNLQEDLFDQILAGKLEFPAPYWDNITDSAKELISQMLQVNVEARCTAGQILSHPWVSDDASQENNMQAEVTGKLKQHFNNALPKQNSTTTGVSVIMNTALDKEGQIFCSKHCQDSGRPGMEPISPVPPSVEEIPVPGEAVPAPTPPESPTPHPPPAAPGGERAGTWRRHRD
To be noted: at 1 µM.

Assay [6] deals with T2, Serine/threonine-protein kinase DCLK2 (Homo sapiens). To be noted: at 10 µM.
For assay [7], the target named is T3, Discoidin domain-containing receptor 2 (Homo sapiens) (UniProt Q16832).
T3 sequence (whole entry): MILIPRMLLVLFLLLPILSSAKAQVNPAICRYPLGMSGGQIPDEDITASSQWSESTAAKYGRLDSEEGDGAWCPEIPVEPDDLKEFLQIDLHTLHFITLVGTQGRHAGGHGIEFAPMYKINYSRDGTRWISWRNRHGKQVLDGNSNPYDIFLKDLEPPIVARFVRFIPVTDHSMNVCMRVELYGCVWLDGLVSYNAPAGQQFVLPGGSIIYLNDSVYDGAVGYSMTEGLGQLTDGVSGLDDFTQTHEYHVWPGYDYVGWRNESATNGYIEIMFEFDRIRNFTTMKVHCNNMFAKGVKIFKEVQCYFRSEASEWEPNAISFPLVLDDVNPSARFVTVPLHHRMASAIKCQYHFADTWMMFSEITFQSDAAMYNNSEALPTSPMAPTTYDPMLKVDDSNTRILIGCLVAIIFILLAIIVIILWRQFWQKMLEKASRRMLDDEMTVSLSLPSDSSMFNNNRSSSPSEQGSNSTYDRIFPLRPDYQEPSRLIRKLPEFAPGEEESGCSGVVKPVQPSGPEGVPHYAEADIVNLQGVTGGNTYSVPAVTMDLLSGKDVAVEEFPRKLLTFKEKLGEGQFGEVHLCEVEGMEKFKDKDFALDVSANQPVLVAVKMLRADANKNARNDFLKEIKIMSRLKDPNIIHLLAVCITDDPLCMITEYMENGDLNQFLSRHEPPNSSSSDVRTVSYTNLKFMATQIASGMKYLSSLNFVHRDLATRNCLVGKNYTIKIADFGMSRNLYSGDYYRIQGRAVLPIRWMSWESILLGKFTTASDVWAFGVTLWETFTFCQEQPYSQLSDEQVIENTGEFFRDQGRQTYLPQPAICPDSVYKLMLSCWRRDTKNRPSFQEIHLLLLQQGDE
The conditions noted are these: at 1 µM.

Assay [8] has as its target Death-associated protein kinase 2 (Homo sapiens) (UniProt Q9UIK4). To be noted: at 10 µM.
The target of assay [9] is T3, Discoidin domain-containing receptor 2 (Homo sapiens). The conditions noted are these: at 10 µM.
The target of assay [10] is T4, Serine/threonine-protein kinase 17A (Homo sapiens) (UniProt Q9UEE5).
T4 sequence (whole entry): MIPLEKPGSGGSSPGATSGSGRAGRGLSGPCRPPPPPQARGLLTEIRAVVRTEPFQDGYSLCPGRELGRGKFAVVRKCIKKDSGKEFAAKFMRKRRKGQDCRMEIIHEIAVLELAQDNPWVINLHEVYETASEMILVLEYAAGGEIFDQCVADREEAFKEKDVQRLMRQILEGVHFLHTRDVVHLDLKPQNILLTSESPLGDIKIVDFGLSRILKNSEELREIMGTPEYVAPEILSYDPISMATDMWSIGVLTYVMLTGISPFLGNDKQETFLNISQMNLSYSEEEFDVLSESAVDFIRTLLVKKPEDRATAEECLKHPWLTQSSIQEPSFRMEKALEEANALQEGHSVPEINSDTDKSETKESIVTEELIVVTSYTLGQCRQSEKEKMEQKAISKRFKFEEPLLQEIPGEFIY
To be noted: at 1 µM.

The target in assay [11] is Calcium/calmodulin-dependent protein kinase type II subunit gamma (Homo sapiens) (UniProt Q13555). The conditions noted are these: at 1 µM.
Sequence of Calcium/calmodulin-dependent protein kinase type II subunit gamma (Homo sapiens) (Q13555 whole entry): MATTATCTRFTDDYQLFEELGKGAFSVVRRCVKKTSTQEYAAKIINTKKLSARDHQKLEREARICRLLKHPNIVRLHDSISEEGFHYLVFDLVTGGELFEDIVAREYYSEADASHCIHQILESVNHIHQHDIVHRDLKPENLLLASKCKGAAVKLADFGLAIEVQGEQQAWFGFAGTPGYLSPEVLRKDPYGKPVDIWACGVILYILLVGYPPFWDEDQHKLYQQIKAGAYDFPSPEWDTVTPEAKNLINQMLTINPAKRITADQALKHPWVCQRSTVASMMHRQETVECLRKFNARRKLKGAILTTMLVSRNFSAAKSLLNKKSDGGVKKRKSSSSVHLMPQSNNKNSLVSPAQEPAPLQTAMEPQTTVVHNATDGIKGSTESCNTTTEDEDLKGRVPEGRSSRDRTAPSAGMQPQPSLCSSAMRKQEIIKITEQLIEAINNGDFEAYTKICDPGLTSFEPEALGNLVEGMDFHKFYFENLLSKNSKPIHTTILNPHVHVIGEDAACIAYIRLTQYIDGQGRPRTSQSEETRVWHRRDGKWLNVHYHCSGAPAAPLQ
The target is the same in assay [12]. To be noted: at 10 µM.
Assay [13] addresses Calcium/calmodulin-dependent protein kinase type II subunit delta (Homo sapiens) (UniProt Q13557). To be noted: at 1 µM.
Assay [14] has the same target. The conditions noted are these: at 10 µM.
The target in assay [15] is Death-associated protein kinase 1 (Homo sapiens) (UniProt P53355). The conditions noted are these: at 10 µM.
Sequence of Death-associated protein kinase 1 (Homo sapiens) (P53355 whole entry, looked up): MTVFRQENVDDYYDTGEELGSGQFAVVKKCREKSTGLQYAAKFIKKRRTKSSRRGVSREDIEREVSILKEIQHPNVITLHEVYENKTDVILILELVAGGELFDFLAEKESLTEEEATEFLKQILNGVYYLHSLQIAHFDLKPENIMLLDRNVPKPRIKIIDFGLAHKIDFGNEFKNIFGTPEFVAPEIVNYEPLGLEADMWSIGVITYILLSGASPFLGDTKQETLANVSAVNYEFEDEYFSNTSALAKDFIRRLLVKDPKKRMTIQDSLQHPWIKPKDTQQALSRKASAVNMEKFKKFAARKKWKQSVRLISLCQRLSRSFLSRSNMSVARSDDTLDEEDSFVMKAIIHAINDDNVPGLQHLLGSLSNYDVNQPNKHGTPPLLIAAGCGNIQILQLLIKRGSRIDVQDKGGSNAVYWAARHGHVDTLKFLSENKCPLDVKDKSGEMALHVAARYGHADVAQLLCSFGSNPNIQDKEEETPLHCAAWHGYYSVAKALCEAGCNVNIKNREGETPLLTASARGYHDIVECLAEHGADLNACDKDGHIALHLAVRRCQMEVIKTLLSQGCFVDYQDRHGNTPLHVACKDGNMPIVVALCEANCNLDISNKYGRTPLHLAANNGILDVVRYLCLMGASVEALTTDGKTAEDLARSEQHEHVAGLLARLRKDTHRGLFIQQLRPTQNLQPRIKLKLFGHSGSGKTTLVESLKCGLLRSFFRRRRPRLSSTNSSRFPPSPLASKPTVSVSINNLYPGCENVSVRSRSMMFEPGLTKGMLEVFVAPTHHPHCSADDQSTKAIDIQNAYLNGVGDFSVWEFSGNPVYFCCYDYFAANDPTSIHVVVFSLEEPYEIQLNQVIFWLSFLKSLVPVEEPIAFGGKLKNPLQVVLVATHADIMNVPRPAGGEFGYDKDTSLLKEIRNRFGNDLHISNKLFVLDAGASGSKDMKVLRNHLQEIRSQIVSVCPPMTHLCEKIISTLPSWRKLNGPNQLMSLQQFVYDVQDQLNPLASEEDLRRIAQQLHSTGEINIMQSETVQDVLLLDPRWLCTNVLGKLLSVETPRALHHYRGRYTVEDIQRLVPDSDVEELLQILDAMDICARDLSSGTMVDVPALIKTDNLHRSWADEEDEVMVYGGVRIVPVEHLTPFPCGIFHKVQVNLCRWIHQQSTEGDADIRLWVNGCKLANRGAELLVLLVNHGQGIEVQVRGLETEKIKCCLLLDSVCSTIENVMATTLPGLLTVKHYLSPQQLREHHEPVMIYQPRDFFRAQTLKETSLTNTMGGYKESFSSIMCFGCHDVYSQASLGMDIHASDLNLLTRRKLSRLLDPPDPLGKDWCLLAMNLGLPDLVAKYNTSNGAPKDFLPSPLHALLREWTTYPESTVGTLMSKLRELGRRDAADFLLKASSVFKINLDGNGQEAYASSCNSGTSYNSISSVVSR
The target in assay [16] is Death-associated protein kinase 2 (Homo sapiens) (UniProt Q9UIK4). To be noted: at 1 µM.
Sequence of Death-associated protein kinase 2 (Homo sapiens) (Q9UIK4 whole entry, looked up, the tested form may be a part): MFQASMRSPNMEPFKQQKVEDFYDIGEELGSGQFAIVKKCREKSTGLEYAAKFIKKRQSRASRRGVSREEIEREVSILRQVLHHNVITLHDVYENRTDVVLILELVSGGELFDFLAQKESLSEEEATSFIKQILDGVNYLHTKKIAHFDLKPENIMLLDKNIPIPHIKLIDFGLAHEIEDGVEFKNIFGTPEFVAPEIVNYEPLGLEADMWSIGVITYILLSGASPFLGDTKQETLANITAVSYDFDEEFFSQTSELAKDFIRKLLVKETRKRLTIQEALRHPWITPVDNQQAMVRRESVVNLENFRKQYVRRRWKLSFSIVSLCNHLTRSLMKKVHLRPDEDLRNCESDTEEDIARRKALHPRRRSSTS
In assay [17] the target is Calcium/calmodulin-dependent protein kinase type II subunit beta (Homo sapiens) (UniProt Q13554). To be noted: at 1 µM.
Sequence of Calcium/calmodulin-dependent protein kinase type II subunit beta (Homo sapiens) (Q13554 whole entry): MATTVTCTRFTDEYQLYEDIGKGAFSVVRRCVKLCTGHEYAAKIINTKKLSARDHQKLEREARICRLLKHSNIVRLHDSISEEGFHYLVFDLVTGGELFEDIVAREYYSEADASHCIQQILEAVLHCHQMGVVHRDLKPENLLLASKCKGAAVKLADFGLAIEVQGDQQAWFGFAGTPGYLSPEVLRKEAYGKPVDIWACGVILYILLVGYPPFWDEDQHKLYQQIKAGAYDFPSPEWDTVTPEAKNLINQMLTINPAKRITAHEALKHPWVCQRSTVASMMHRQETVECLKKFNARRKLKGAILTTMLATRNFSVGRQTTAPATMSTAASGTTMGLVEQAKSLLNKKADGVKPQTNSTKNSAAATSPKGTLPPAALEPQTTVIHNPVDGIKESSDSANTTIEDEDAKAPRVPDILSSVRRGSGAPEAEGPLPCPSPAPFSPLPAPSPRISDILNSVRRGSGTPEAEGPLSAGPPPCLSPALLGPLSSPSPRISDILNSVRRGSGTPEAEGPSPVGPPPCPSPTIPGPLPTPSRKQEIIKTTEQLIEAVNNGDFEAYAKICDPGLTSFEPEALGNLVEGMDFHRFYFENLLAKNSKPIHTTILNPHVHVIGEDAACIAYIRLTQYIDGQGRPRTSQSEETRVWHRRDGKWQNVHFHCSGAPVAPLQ
Assay [18] concerns the target T5, Myotonin-protein kinase (Homo sapiens) (UniProt Q09013).
T5 sequence (whole entry): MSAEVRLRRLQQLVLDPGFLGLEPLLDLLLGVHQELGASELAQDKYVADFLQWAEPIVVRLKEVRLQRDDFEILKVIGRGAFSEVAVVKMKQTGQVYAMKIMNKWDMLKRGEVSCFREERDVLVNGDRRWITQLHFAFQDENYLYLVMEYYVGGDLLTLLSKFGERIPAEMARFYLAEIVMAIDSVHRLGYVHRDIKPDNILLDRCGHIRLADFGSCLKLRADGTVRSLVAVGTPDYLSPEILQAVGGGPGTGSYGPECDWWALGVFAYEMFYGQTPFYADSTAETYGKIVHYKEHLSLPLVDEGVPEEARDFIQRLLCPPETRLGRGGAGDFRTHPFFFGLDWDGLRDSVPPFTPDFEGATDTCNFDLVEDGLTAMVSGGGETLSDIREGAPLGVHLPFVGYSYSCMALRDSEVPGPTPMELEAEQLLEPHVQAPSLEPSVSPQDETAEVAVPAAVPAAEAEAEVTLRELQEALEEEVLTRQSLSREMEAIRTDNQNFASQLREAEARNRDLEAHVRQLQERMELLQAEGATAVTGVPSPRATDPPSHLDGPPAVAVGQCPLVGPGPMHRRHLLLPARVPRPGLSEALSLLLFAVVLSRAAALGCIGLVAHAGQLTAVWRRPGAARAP
To be noted: at 1 µM.

Assay [19] has as its target T5, Myotonin-protein kinase (Homo sapiens). The conditions noted are these: at 10 µM.

Sequence of Calcium/calmodulin-dependent protein kinase type 1 (Homo sapiens) (Q14012 whole entry, looked up): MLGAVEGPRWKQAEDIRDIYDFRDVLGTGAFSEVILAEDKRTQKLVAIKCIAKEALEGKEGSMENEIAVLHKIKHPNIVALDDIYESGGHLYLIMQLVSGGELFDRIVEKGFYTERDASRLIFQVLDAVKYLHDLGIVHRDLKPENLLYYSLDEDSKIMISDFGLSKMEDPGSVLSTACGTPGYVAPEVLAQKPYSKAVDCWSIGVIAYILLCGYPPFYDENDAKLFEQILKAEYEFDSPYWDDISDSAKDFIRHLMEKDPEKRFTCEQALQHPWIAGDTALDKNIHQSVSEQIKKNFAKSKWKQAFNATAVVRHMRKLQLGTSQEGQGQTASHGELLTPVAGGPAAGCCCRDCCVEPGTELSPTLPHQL
Sequence of Calcium/calmodulin-dependent protein kinase type II subunit delta (Homo sapiens) (Q13557 whole entry): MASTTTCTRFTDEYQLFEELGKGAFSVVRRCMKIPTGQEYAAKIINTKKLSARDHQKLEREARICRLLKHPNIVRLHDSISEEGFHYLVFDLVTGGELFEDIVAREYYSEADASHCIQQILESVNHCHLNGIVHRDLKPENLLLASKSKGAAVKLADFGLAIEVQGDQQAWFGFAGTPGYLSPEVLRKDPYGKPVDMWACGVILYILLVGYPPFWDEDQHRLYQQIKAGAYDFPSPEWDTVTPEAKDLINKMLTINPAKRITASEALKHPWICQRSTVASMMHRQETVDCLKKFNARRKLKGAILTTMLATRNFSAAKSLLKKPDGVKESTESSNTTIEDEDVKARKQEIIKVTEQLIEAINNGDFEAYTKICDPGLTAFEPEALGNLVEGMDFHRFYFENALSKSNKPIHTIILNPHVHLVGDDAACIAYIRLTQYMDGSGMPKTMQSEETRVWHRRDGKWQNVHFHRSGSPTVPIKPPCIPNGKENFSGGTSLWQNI

Consider `N#C/C(=C\c1ccc(O)c(O)c1)C(=O)NCc1ccccc1`, for which the residual activity in assay [1] came to 87%; in assay [2], 89%; in [3], 121%; in [4] it was 84%; in [5], 69%; in assay [6], 88%. The residual activity in assay [7] stood at 119%.

With `O=C(Nc1ccc(Cl)cc1)c1ccccc1NCc1ccncc1`, the residual activity was determined as 119% in [8], 74% in [5], 36% in [9] and 99% in [10].

`CSc1nc(-c2ccc(F)cc2)c(-c2ccnc(NC(C)c3ccccc3)c2)[nH]1` (stereo unspecified): the residual activity in assay [1] worked out at 87%; in assay [2], 75%; in assay [11] it was 98%; in assay [12], 83%; in assay [13], 102%; in assay [14], 83%. For the same molecule, the residual activity in [4] was found to be 92%; in assay [15] it was 96%; in assay [16], 101%; in assay [8] it was 95%; in [5], 137%; in [6], 100%. Moreover, the figures for the residual activity in assay [7] and in assay [9] were 98% and 93%, respectively.

On to `Oc1cccc(-c2nc(N3CCOCC3)c3oc4ncccc4c3n2)c1`, for which the residual activity turned out to be 90% in assay [2]; 98% in [11]; 66% in assay [12]; 75% in [4]; 76% in assay [15]; 93% in [16]. The residual activity in [5] came to 94%; in [6] it was 65%; in [10], 116%.

On to `Fc1ccc(-c2nc3n(c2-c2ccncc2)CCS3)cc1`, for which the residual activity came to 100% in [17]; 95% in assay [2]; 93% in assay [15]; 83% in [7]; 35% in assay [9]; 87% in [18]. In assay [19], the residual activity came to 96%.

As to `CCOC(=O)c1c(C)[nH]c(/C=C2\C(=O)Nc3ccccc32)c1C`, the residual activity was determined as 77% in [1]; 98% in [17]; 93% in assay [2]; 77% in assay [11]; 48% in assay [12]; 79% in assay [13]. The residual activity in assay [14] stood at 59%; in assay [15], 99%; in [10], 86%.

As to `CCN1/C(=C/C(C)=O)Sc2ccc(OC)cc21`, the residual activity in assay [2] came to 70%; in assay [15] it was 79%; in assay [19], 70%.

Turning to `O=C1Cc2c([nH]c3ccc([N+](=O)[O-])cc23)-c2ccccc2N1`, the residual activity amounted to 61% in assay [17]; 76% in assay [2]; 24% in assay [11]; 32% in [13]; 20% in assay [14]; 10% in assay [10].

As to `O=C(c1cc2cc(O)ccc2[nH]1)c1cc2cc(O)ccc2[nH]1`, the residual activity in [1] was 37%; in assay [17], 53%; in [2], 14%; in assay [11], 30%; in assay [12] it was 2%; in [13], 23%. Moreover, the residual activity was 4% in assay [14]; 114% in assay [3]; 76% in assay [4]; 73% in assay [8]; 70% in [5]; 59% in assay [6]. The residual activity amounted to 120% in assay [18], 122% in assay [19] and 13% in assay [10].

In the case of `O=c1c(-c2ccc(F)cc2)c(-c2ccncc2)[nH]n1-c1ccc(Cl)cc1`, the residual activity in [5] came to 122%; in assay [9], 36%; in assay [19], 99%.

Regarding `COc1ccc(COc2ccc(Cc3cnc(N)nc3N)cc2OC)cc1`, the residual activity was determined as 76% in assay [1]; 130% in assay [3]; 82% in assay [15]; 112% in assay [7]; 115% in [18]; 139% in assay [19]. The residual activity in assay [10] came to 112%.

Take `CC(C)[C@H](CO)Nc1nc(Nc2cc(N)cc(Cl)c2)c2ncn(C(C)C)c2n1`: the residual activity in assay [17] was 92%; in assay [2] it was 58%; in assay [11] it was 76%; in [12], 20%; in assay [13] it was 80%; in assay [14], 24%. Besides, the residual activity is 96% in assay [3]; 33% in [4]; 80% in [15]; 99% in assay [16]; 97% in [8]; 94% in assay [5]. The residual activity in assay [6] turned out to be 95%; in [7], 95%; in [9], 88%; in assay [18], 87%; in [19], 90%.
